Screens: PubChem, National Center for Advancing Translational Sciences (NCATS)
An excerpt weighted towards active compounds, which were near 2.7% of everything screened.
A549 viability: Nrf2 qHTS screen for inhibitors: counterscreen for cytotoxicity. A549 ARE-Fluc cells, CellTiter-Fluor viability, 18-24 h. Potency, µM (series often up to 46 µM), for the others: at the top dose activity change, negative = cytotoxicity, usual class: inhibitors. actives 0.16% (n = 390,000). AID 504648, 2011; further: potency means the concentration at half of the fitted maximal effect; on the % scale 0 is the no-effect control and ±100 the full control effect
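Cytotoxicity counterscreen: CellTiter-Fluor fluorescence was measured in A549 ARE_Fluc cells after 18-24 h of compound exposure in a concentration series. The subsequent BugLite luminescent read reports ARE-luciferase activity.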
LDHA inh: qHTS assay for inhibitors of human lactate dehydrogenase; AID 1347041, 2019; activity change, % (values are at about 110 or 230 µM); actives 0.15% (n = 480,000); purified LDHA, NADH/diaphorase-resazurin fluorescence; hits give low values; in the data active means activity change below about -30%; inconclusive means mostly about -25% to -30%;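 further: plate controls were DMSO wells for no effect and wells without enzyme for full effect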
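Human LDH5 at 2 nM final in Tris HCl pH 7.4 with 0.06 mM NADH and 0.2 mM pyruvate, reacted 5 minutes at room temperature. Remaining NADH coupled via diaphorase/resazurin; resorufin fluorescence read at 0 and 20 minutes, normalized to enzyme-free and DMSO wells.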
12-LOX inh: Primary qHTS assay for inhibitors of human arachidonate 12S-lipoxygenase (ALOX12): Round 2; Polyunsaturated fatty acid lipoxygenase ALOX12 (Homo sapiens), P18054; purified 12hLO, xylenol orange hydroperoxide absorbance; Potency, µM (doses to about 108 µM), without a hit: top-dose activity change, negative = inhibition, usual class: inhibitors; actives 1.1% (n = 580,000); further: potency means the concentration at half of the fitted maximal effect; on the % scale 0 is the no-effect control and ±100 the full control effect
Target sequence (P18054 whole entry, looked up): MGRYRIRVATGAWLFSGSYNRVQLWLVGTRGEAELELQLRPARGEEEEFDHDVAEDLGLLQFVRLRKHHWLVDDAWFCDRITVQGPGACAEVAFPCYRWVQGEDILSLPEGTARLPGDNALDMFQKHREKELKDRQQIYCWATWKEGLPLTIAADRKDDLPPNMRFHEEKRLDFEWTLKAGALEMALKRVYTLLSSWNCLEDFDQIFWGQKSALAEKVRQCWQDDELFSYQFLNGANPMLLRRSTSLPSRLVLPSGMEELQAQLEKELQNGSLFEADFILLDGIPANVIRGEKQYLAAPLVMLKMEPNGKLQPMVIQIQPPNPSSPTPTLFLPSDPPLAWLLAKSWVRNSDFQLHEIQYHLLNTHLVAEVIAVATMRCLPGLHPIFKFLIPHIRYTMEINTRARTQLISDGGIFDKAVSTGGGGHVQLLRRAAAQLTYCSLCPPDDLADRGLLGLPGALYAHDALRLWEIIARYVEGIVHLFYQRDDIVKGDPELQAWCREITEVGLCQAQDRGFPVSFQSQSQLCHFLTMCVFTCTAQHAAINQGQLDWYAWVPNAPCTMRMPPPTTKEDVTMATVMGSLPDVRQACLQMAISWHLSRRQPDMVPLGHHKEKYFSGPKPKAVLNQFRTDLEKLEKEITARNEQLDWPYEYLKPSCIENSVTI
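Purified human 12hLO at 150 nM in 25 mM Hepes, 0.01% Triton X-100, pH 7.0, preincubated 15 min at room temperature with compound. Reaction started with 40 uM arachidonic acid, 30 min at room temperature. Hydroperoxide measured by Fe-xylenol orange, 573/405 nm absorbance ratio.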
Nrf2 inh: Nrf2 qHTS screen for inhibitors | A549 ARE-Fluc reporter, luciferase luminescence, 18-24 h | Potency, µM (highest dose often 46 µM), for the others: at the top dose activity change, negative = inhibition, actives largely listed as inhibitors | actives 2.1% (n = 360,000) | AID 504444, 2011; further: potency means the concentration at half of the fitted maximal effect; on the % scale 0 is the no-effect control and ±100 the full control effect; nearly all actives have a fitted effect of over 60% in size
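Concentration-response testing used A549 ARE_Fluc cells at 5000 cells/well. Following an 18-24 h compound incubation, viability was read by fluorescence (Ex 405/Em 525) and luciferase output by luminescence.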
Nrf2 ARE act: qHTS of Nrf2 Activators. AREc32 ARE-luciferase reporter (MCF7-derived line), luminescence, 24 h. Potency, µM (top dose mostly 46.1 µM), for inactives: at the highest dose activation, most hits filed as activators. actives 0.31% (n = 410,000). AID 624171, 2012; further: potency means the concentration at half of the fitted maximal effect; % of control where 0% means no effect; nearly all actives have a fitted effect of over 65% in size
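AREc32 cells carrying an ARE-driven firefly luciferase reporter were seeded at 1000 cells/well in OPTI-MEM with 5% FBS, then exposed to compound for 24 hr at 37 deg C. Luminescence was read with Steady-Glo after 30 min at RT.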
ERG-DNA inh: qHTS for Small Molecule Inhibitors of the ERG Ets/DNA interaction | fluorescence polarization, His-ERG Ets domain / labelled DNA | Transcriptional regulator ERG (Homo sapiens), P11308 | actives 0.028% (n = 370,000) | Potency, µM (doses to about 76.9 µM), inactives show top-dose FP activity, negative = inhibition, actives largely listed as inhibitors | AID 624246, 2012; active means well fitted inhibition curve with a large enough effect in the polarisation, with a control signal flat; inconclusive means small, poorly fitted or top-dose-only effect, or effect the other way, or a change in a side signal; inactive means no such curve, though single readings can be large or run the other way; the % refers to the polarisation;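 further: polarization taken with two DNA probes labelled with fluorescein and Texas red; potency means the concentration at half of the fitted maximal effect; % of control where 0% means no effect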
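His-tagged ERG Ets domain (1 uM in the protein solution; 300mM KCl, 50mM Tris-HCl, 1mM EDTA, 1mM DTT, pH 7.5) received compound, then a probe mix of 5 nM fluorescein-DNA and 100nM Texas-615-DNA. Fluorescence polarization was read for both dyes.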
Active calls of the source: *; ? = inconclusive; nt = no result shown; [ ] = another dose, or the depositor's remark. Unless noted, the call rests on the fitted dose curve; in most records, active means well fitted curve in the direction sought with a large enough effect; inconclusive means small, poorly fitted or top-dose-only effect, or another doubt; inactive means no such curve, though single readings can be large; an effect the other way counts as inactive or inconclusive.

SMILES	A549 viability	LDHA inh	12-LOX inh	Nrf2 inh	Nrf2 ARE act	ERG-DNA inh
CCOc1ccc(Nc2oc(-c3cccs3)nc2C#N)cc1	-20%	-5	22%	16µM*	2%	nt
CCc1cc2c(N3CCN(c4ccccc4)CC3)ncnc2s1	-10%	-2	28%	18µM*	0%	-3%
Cn1cccc1-c1nc2ccc(NC(=O)c3cccs3)cc2[nH]1	-14%	-2	-24%	18µM*	3%	0%
Cc1cc(-c2csc(NC3CCCCC3)n2)c(C)n1NC(=O)c1nn(C)c(=O)c2ccccc12	nt	-3	?	nt	nt	nt
CC1CCN(c2ncnc3ccccc23)CC1	-14%	-2	?	15µM*	0%	1%
COC(=O)c1cc(C2CC2)nc2onc(-c3ccc(F)cc3)c12	nt	13	18%	nt	nt	nt
CC(=O)NC(c1ccccc1)c1cc(Cl)c2cccnc2c1O (stereo not drawn)	?	5	-4%	18µM*	3%	-12%
CCOP(=O)(OCC)c1nc(-c2ccc([N+](=O)[O-])cc2)oc1NCc1ccc(C)cc1	nt	5	10µM*	nt	nt	nt
CCC(=O)Nc1ccc(S(=O)(=O)NC[C@H]2O[C@@H](n3cc(C)c(=O)[nH]c3=O)C[C@@H]2O)cc1	nt	-10	-4%	nt	0%	nt
Cc1ccccc1C(=O)N1CCC2(CC1)NC(=O)N(c1cccc(F)c1)N2	nt	nt	1.8µM*	nt	nt	nt
O=C(CSc1ncnc2c1sc1cccc(F)c12)NC1CC1	nt	-4	?	nt	nt	nt
N#C/C(=C\c1ccc(OC(=O)C2CC2)cc1)C(=O)Nc1cccc(C(F)(F)F)c1	nt	1	?	nt	nt	nt
NC(=S)n1[nH]c(-c2ccc([N+](=O)[O-])cc2)c(N=Nc2cccc(Cl)c2)c1=O	?	-7	?	18µM*	1%	-4%
Cc1cccc(C)c1OCC(=O)N/N=C/C=C/c1ccco1	-5%	1	?	3%	1.6µM*	12%
COc1nccnc1NS(=O)(=O)c1ccc(NC(=S)NC(=O)c2ccccc2F)cc1	0%	-4	45µM*	4%	6%	10%
CCN(CC)C(=O)c1sc2nc(-c3cccs3)cc(-c3cccs3)c2c1N	12%	-8	40µM*	8%	4%	2%
CCC1(c2ccc(F)cc2)NC(=O)N(CC(=O)N2CCN(S(=O)(=O)c3ccc(Cl)cc3)CC2)C1=O (stereo not drawn)	-6%	-4	-8%	-25%	4%	-7%
COc1ccc(S(=O)(=O)N2CCCCC2)cc1NCC(=O)Nc1ccc(C)cc1	-9%	6	0%	16µM*	0%	0%
O=C(N/N=C/c1c(Cl)cccc1Cl)c1ccc(F)cc1	-1%	-12	8%	nt	?	-4%
O=C(CC(Sc1ccc(Br)cc1)C(=O)O)c1ccc(F)cc1 (stereo not drawn)	3%	-5	15%	?	?	6%
Cc1nc(NCCc2ccc3c(c2)OCO3)c2c3c(sc2n1)CCC3	nt	1	-10%	nt	nt	nt
CCc1nnc(NC(=O)C2CCN(C(=O)c3ccco3)CC2)s1	-8%	-16	-6%	-19%	1%	-8%
O=S1(=O)CCN(Cc2cn(C[C@H]3C[C@@H](NCc4ccc(F)cc4)[C@H](O)[C@@H]3O)nn2)CC1	nt	nt	13µM*	nt	nt	nt
CCOC(=O)c1c(NC(=O)COc2ccc(Br)cc2)sc(C(C)=O)c1C	-2%	-5	-24%	nt	-1%	-3%
COc1ccc(C2SCC(=O)N2c2nc3ccccc3s2)cc1 (stereo not drawn)	-3%	0	2%	16%	5%	4%
